Tests used:
Assay in all cases: DAPPL (digital affinity profiling via proximity ligation, sequencing); 10 mM Tris-HCl pH 7.5, 50 mM NaCl, 1 mM DTT, 4% glycerol, room temperature, 30 min; GST-TFs on glutathione beads, 16-mer random dsDNA library, 0.1% formaldehyde crosslink after washing; high values mean tight binding
FEV = target: T1, FEV (Homo sapiens, UniProt Q99581 1-238); conditions: protein: recombinant; tags: N-terminal GST; dsDNA, one strand shown
T1 sequence: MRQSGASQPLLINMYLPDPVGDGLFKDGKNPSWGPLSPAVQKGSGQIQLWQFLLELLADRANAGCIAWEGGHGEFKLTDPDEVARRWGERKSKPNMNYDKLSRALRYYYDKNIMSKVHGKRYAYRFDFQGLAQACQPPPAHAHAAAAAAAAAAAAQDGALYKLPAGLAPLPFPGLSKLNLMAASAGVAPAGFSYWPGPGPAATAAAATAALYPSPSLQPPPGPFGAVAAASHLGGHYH
Method in brief: (§1)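 After expression in yeast as GST fusions, human transcription factors were bound to glutathione beads, DNA-barcoded and mixed with a tag-only sample. The pools were incubated with 200 nmole of a 16-mer random double-stranded DNA library in Tris/NaCl/DTT/glycerol buffer (30 min, room temperature), washed and crosslinked with 0.1% formaldehyde. Proximity ligation with BsaI/T4 ligase ran for 1 h at 37 °C, before PCR amplification and sequencing on an Illumina NextSeq500. Binding signal is a hexamer's read frequency for a factor divided by its frequency for the tag-only sample.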

ETV5 = ETV5 (Homo sapiens, UniProt P41161 1-510); conditions: protein: recombinant; tags: N-terminal GST; dsDNA, one strand shown
Chain of ETV5 (P41161 whole entry): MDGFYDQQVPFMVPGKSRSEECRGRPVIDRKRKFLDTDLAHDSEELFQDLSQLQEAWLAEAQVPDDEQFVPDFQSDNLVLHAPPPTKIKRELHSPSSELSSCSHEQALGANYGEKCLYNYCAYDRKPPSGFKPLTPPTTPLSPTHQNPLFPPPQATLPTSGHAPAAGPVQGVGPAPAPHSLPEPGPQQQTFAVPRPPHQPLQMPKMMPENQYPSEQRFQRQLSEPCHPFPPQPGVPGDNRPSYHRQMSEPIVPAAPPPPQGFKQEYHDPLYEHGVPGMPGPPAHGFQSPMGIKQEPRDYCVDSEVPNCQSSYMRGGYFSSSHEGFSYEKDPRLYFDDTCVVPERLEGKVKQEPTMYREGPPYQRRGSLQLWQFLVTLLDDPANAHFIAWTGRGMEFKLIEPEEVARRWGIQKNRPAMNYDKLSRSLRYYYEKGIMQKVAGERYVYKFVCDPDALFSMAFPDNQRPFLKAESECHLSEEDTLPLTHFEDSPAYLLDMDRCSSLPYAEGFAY
Method in brief: as §1

HSF1 = HSF1 (Homo sapiens, UniProt Q00613 1-529); conditions: protein: recombinant; tags: N-terminal GST; chain copies: 3; dsDNA, one strand shown
Chain of HSF1 (Q00613 whole entry): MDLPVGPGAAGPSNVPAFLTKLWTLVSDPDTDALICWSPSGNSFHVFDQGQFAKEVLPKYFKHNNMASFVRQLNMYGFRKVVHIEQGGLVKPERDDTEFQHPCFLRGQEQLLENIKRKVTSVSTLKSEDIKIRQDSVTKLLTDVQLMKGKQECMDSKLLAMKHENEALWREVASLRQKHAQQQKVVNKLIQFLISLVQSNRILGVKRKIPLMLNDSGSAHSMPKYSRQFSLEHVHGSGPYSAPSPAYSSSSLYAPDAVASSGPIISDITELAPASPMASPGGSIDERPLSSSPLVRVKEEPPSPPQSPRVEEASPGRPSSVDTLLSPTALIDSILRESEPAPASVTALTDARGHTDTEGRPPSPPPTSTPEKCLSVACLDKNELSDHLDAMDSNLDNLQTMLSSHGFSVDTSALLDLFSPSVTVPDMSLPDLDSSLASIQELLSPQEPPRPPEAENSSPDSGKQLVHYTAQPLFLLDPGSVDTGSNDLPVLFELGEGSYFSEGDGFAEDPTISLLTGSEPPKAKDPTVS
Method in brief: as §1

SPIC = target: T2, SPIC (Homo sapiens, UniProt Q8N5J4 1-248); conditions: protein: recombinant; tags: N-terminal GST; dsDNA, one strand shown
T2 sequence: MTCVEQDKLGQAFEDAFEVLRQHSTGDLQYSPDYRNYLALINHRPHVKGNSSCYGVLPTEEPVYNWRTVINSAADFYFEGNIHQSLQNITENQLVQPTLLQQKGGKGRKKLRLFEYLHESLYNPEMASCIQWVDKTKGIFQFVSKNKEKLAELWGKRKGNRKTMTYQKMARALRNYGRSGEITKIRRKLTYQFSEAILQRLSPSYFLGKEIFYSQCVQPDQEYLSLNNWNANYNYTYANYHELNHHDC
Method in brief: as §1

ELF4 = ELF4 (Homo sapiens, UniProt Q99607 1-663); conditions: protein: recombinant; tags: N-terminal GST; dsDNA, one strand shown
Chain of ELF4 (Q99607 whole entry): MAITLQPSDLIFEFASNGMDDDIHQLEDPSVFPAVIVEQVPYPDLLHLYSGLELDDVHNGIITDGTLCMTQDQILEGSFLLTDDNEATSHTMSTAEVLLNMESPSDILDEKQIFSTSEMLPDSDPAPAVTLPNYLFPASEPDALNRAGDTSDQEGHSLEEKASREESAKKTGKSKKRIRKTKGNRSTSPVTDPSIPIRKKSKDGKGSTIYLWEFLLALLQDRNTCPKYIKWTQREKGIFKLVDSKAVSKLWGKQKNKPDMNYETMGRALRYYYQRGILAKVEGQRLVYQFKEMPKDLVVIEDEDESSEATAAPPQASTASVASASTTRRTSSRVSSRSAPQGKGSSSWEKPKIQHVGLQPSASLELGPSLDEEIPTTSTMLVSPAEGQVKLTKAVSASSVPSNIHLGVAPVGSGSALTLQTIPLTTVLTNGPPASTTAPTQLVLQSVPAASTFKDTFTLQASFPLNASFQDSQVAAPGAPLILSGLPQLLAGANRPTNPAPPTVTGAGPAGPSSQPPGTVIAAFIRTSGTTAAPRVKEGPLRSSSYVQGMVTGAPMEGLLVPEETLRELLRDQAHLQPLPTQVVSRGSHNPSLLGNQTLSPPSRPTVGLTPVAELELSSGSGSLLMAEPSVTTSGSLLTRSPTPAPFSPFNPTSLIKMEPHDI
Method in brief: as §1

ELK4 = target: T3, ELK4 (Homo sapiens, UniProt P28324-2 1-405); conditions: protein: recombinant; tags: N-terminal GST; dsDNA, one strand shown
T3 sequence: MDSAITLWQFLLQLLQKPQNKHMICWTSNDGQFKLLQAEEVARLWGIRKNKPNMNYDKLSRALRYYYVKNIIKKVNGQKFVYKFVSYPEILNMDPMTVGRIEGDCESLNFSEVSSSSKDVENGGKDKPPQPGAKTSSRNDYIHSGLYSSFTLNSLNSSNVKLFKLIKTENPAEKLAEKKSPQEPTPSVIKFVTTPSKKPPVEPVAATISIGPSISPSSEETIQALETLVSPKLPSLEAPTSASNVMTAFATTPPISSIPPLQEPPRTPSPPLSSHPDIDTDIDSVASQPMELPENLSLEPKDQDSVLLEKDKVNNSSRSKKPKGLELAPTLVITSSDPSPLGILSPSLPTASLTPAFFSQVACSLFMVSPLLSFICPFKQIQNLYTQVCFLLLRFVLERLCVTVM
Method in brief: as §1

ETV2 = target: T4, ETV2 (Homo sapiens, UniProt O00321 1-342); conditions: protein: recombinant; tags: N-terminal GST; dsDNA, one strand shown
T4 sequence: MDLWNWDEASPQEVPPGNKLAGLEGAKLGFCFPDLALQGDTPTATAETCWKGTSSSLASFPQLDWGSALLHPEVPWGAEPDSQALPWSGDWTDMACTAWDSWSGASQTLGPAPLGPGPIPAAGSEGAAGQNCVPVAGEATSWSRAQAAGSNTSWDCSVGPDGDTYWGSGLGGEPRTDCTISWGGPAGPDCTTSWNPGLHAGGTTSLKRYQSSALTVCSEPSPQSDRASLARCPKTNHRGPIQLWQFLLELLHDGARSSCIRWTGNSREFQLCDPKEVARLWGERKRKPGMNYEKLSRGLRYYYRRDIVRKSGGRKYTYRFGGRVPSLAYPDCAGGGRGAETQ
Method in brief: as §1

ELF3 = target: T5, ELF3 (Homo sapiens, UniProt P78545 1-371); conditions: protein: recombinant; tags: N-terminal GST; dsDNA, one strand shown
T5 sequence: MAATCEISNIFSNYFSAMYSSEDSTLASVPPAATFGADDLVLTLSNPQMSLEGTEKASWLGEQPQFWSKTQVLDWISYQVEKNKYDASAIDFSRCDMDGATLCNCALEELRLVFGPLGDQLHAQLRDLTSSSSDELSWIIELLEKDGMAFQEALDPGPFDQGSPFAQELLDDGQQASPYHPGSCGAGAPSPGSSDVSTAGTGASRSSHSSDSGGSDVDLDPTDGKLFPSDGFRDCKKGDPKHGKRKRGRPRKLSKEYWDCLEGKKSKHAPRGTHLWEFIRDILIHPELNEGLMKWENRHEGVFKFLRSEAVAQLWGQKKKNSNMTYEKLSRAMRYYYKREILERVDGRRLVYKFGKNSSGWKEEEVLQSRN
Method in brief: as §1

CRX = CRX (Homo sapiens, UniProt O43186 1-299); conditions: protein: recombinant; tags: N-terminal GST; dsDNA, one strand shown
Chain of CRX (O43186 whole entry): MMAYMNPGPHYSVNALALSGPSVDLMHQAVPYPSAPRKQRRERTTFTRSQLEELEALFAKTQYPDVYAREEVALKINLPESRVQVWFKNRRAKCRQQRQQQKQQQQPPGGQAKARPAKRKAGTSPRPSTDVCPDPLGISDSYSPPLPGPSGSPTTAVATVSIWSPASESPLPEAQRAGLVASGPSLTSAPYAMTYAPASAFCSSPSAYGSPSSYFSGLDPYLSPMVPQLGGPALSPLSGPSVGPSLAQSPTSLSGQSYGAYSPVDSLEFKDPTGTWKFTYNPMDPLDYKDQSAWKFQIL
Method in brief: as §1

ETV1 = ETV1 (Homo sapiens, UniProt P50549 1-477); conditions: protein: recombinant; tags: N-terminal GST; dsDNA, one strand shown
Chain of ETV1 (P50549 whole entry): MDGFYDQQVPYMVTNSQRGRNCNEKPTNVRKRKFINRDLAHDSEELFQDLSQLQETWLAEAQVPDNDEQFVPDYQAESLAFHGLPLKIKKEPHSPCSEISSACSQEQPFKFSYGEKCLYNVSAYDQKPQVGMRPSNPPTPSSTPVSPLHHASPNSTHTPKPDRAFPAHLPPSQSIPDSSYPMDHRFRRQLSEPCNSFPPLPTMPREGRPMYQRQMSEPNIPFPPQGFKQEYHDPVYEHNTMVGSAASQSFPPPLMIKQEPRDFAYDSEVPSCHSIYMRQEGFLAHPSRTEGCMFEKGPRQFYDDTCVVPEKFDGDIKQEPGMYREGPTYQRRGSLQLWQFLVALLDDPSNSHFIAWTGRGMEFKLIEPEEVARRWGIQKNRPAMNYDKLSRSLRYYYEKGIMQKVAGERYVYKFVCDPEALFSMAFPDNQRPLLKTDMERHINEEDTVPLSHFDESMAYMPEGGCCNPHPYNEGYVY
Method in brief: as §1

CTAATC was tested, and the binding signal (FEV) was 1.33 fold enrichment (6-mer frequency, TF over GST control), the binding signal (ETV5) was 1.32 fold enrichment (6-mer frequency, TF over GST control) and the binding signal (HSF1) was 3.22 fold enrichment (6-mer frequency, TF over GST control). The binding signal (SPIC) was 1.41 fold enrichment (6-mer frequency, TF over GST control), the binding signal (ELF4) was 1.42 fold enrichment (6-mer frequency, TF over GST control) and the binding signal (ELK4) was 1.35 fold enrichment (6-mer frequency, TF over GST control). For the same sequence, the binding signal (ETV2) was 1.41 fold enrichment (6-mer frequency, TF over GST control), the binding signal (ELF3) was 1.56 fold enrichment (6-mer frequency, TF over GST control) and the binding signal (CRX) was 5.33 fold enrichment (6-mer frequency, TF over GST control). For the same sequence, the binding signal (ETV1) was 1.49 fold enrichment (6-mer frequency, TF over GST control).
